Screens deposited in PubChem by several laboratories.
Beta apoptosis – beta cell apoptosis inhibition | INS-1E cytokine-induced death, ATP luminescence, 48 h; percent of positive-control rescue, neutral wells zero | protection from apoptosis, % (test concentration not listed) | hit rate 0.8% among 300,000 | AID 435005;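 active = Every replicate reaches about 75%, or at least half do and their mean reaches it too, limit read from the data; inconclusive = At least half of replicates reach the limit but their mean does not; inactive = Under half of replicates reach the limit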;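 also: 0% = cytokine-treated negative control wells and 100% = positive control rescue; higher means more ATP so stronger rescue from cytokine killing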
Calb FLC – C. albicans growth modulation with fluconazole | growth inhibition, % (test concentration not listed) | AID 1979 | hit rate 0.57% among 300,000 | C. albicans CaCi-2 (fluconazole-resistant clinical isolate) + fluconazole, Alamar Blue growth, 48 h;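 active = growth inhibition above about 58% in most replicates, limit read from the data, passing the limit was not always enough; inconclusive = exactly half the replicates above a set limit; inactive = most replicates below a set limit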;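 also: all wells also contain fluconazole at 8 µg/ml as a sub-toxic cotreatment; 0% = median of DMSO wells and 100% = median of geldanamycin control wells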
MPTP block – permeability transition pore inhibition; isolated mouse mitochondria, Ca2+ swelling absorbance, 30 min; AID 602449; hit rate 1.4% among 360,000; inhibition, % at 10 µM;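 active = inhibition of 50% or more, scaled per plate between neutral and stimulator controls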;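 also: 0% = DMSO wells given calcium and 100% = 1 mM EGTA wells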
CSC inhib – cancer stem cell inhibition; cancer stem cell-like cells viability, luminescence; inhibition, % at 7.5 µM; hit rate 1.1% among 300,000; in the data active = inhibition above about 75%; inconclusive = no clear call, values can overlap the other calls; tested in HMLE shEcad cells
SKKanGAS inh – SKKanGAS growth inhibition | S. pyogenes SKKanGAS, kanamycin growth, BacTiter-Glo, 6 h | hit rate 1.3% among 300,000 | inhibition, % at 7.5 µM;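 active = mean replicate score, as percent of positive control median, at least 50; inconclusive = mean below 50 but one replicate at or above 50; inactive = mean and every replicate below 50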;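 also: strain carries kanamycin resistance gene driven by streptokinase promoter and grows in 40 µg/ml kanamycin; loss of luminescence reflects streptokinase promoter inhibition or plain growth inhibition; 0% = median of DMSO wells and 100% = positive control at its reference dose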
Mdm2 MdmX PPI – inhibitors of human Mdm2/MdmX interaction. O15151+Q00987. SaOS-2 split-luciferase Mdm2/MdmX complementation, luminescence. inhibition, % at 8 µM. hit rate 3% among 330,000;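 active = inhibition of at least 50% at 8 µM in the primary screen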
Target sequence (O15151 whole entry, looked up): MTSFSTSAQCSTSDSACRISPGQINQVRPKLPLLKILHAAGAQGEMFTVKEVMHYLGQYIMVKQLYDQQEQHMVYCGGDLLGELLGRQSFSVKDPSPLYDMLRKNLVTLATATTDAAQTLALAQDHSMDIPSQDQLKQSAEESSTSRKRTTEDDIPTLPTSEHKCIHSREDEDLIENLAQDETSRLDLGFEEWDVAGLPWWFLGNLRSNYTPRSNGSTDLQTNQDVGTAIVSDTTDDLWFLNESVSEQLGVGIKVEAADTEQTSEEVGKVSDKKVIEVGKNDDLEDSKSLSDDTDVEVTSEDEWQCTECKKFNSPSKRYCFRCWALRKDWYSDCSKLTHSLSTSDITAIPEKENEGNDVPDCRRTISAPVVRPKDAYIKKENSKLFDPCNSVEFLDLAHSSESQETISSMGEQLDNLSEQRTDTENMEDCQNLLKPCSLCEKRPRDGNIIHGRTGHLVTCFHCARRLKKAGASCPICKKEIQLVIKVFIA
Target sequence (Q00987 whole entry, looked up): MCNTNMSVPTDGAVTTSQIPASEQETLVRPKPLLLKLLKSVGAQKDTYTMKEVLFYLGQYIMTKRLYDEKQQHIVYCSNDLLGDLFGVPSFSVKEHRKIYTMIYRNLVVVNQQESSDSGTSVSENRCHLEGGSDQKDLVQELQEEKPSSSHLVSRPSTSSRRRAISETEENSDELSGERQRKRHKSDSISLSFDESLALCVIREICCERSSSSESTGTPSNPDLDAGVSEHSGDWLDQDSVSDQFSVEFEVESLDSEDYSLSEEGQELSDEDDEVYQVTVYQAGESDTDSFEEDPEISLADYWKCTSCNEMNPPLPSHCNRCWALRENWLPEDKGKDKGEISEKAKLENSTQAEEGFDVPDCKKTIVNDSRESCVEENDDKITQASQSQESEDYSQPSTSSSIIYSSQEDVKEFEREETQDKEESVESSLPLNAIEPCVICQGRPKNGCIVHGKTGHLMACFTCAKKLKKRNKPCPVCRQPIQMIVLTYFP
MPTP counter – membrane potential counter-screen of mitochondrial pore inhibitors; shares compounds with MPTP block; hit rate 78% among 5,000; AID 624504; isolated mitochondria, Rhodamine 123 fluorescence; inhibition, % at 10 µM; in the data active = inhibition above about 22%;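 also: 0% = DMSO vehicle and 100% = positive control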
MPTP swell DR – dose response confirmation of mitochondrial permeability transition pore inhibitors. shares compounds with MPTP block. isolated mitochondria swelling, absorbance. IC50, µM. hit rate 58% among 780; in the data active = IC50 below about 20 µM
MPTP cs DR – counter-screen for mitochondrial permeability transition pore inhibitors, dose response; shares compounds with MPTP block; isolated mitochondria counterscreen, fluorescence read-out; IC50, µM; hit rate 49% among 780; in the data active = IC50 below about 80 µM
An asterisk follows results filed as active; i = inactive; u = inconclusive; x = not tested or not shown. Shown are actives, neighbours in structure and some others; about 5.4% of the full set was active somewhere.

SMILES	Beta apoptosis	Calb FLC	MPTP block	CSC inhib	SKKanGAS inh	Mdm2 MdmX PPI	MPTP counter	others
COc1ccc(NC(=O)Cn2nnc(-c3ccccc3NS(=O)(=O)c3ccccc3)n2)cc1	2	-3	77*	13	8	-3	75*
CCOC(=O)c1cnc2ccc(OCC)cc2c1NCc1ccccc1OC	23	8	85*	76*	-2	42	99*
Cc1ccc(Nc2cc(C)c3c(O)cccc3n2)cc1C	23	0	72*	40	10	-44	54*
COc1ccc2c(c1)c1ncn(CCc3ccccc3)c(=O)c1n2C	-9	19	-1	74	-5	6	x
CCCS(=O)(=O)NC(=O)C1(C)CCN(C(=O)c2ccc3c(c2)OCO3)C1 (configuration not stated)	x	x	-1	x	x	x	x
O=C(CSc1ncnc2c1cnn2-c1ccccc1)Nc1ccccc1	2	5	80*	17	-8	18	43*
COc1ccc(NC(=S)NC(NC(=O)c2ccc(Cl)cc2Cl)C(Cl)(Cl)Cl)c([N+](=O)[O-])c1 (configuration not stated)	x	-6	87*	x	50*	30	54*
CCCCOc1ccc(C(=O)OC2CC(C)N(C)CC2C)cc1 (configuration not stated)	-4	8	83*	75	3	27	-6	MPTP swell DR=9.7*;MPTP cs DR=74*
O=C(Nc1nc2ccccc2n1Cc1ccccc1)c1ccc(COc2ccccc2[N+](=O)[O-])o1	24	-25	1	x	36	38	x
COc1ccc(-c2c(C(F)(F)F)[nH]n3c(=O)cc(-c4ccccc4)nc23)cc1	-4	-1	82*	92*	56*	28	42*
Cc1ccc(C)c(OCc2cc(C(=O)N(C)Cc3nccn3C)no2)c1	19	-4	0	4	15	-5	x
CCOC(=O)c1cc(CC)sc1/N=C/c1c(O)ccc2ccccc12	-7	1	-8	-1	0	30	x
CCOC(=O)c1c(CSc2ccccc2)n(C)c2cc(Br)c(OC)c(O)c12	14	4	0	35	-8	13	x
Cc1ccc(NS(=O)(=O)c2cc([N+](=O)[O-])ccc2NNC(=S)Nc2cccc(Cl)c2)c(C)c1	7	-6	86*	100*	88*	x	-2
Cc1cccc(CNC(=O)C2CCC(=O)N(C3CCCCCC3)C2)c1 (configuration not stated)	-6	-13	-2	6	-3	13	x
Cc1ccccc1CS(=O)(=O)c1ccc(C(=O)N2CCOCC2)cc1[N+](=O)[O-]	-35	2	3	-8	-3	38	x
O=C(Nc1cc(Oc2ccc(Cl)cc2)cc([N+](=O)[O-])c1)c1ccco1	4	26	91*	63	12	17	74*
CC(=O)N(C)c1ccc(NC(=O)c2cnn(C)c2)cc1	1	2	70*	-2	1	9	4
Cc1ccc2nc(N/C(=N/S(=O)(=O)c3ccc(F)cc3F)c3ccccc3)sc2c1	7	-2	50*	29	31	-7	69*
CCOC(=O)C1=C(C)NC(=O)NC1c1c(OC)ccc2ccccc12 (configuration not stated)	-5	-2	-1	-8	-3	-7	x
Cc1ccc(C(=O)NCC(=O)NCC(=O)OCc2ccc(Oc3ccc([N+](=O)[O-])cc3)cc2)cc1	11	-1	51*	-6	17	25	52*
Cc1ccc(-n2ncc3c(N4CCCC(C)C4)ncnc32)c(C)c1 (configuration not stated)	17	-3	59*	37	-5	-149	43*
COc1ccc(-c2cc(=O)oc3cc(OC(C)C(=O)NC4CC4)ccc23)cc1 (configuration not stated)	-5	7	1	-3	2	45	x
CN(C)c1ccc(NC(=O)Nc2cccc(Cl)c2)cc1	7	7	74*	40	9	-111	72*
CC(C)Cn1c([N+](=O)[O-])nc2c1c(=O)[nH]c(=O)n2C	-8	-6	1	22	2	34	x
SMILES	Beta apoptosis	Calb FLC	MPTP block	CSC inhib	SKKanGAS inh	Mdm2 MdmX PPI	MPTP counter	others
CCC(=O)N1c2ccccc2NC2=C(C(=O)CC(c3ccco3)C2)C1c1ccco1 (configuration not stated)	x	-4	0	-9	6	5	x
O=C(Nc1cccc2c1[nH]c1ccccc12)C(F)(F)F	4	9	99*	28	-1	18	87*
CCOC(=O)c1c(NC(=O)C(=O)N/N=C/c2ccccc2OC)sc2c1CCCCC2	-8	20	48	14	14	9	x
CC(C)NC(=O)COC(=O)c1ccc(Cl)c(S(=O)(=O)N2CCCC2)c1	3	-4	-3	-15	14	-19	x
CCOC(=O)Cc1csc(NC(=O)Nc2ccc(OC(F)(F)F)cc2)n1	7	38	84*	-3	5	43	68*
CCOc1cccc(CNCCO)c1OCc1ccc(Cl)cc1Cl	0	-5	94*	x	-4	44	2	MPTP swell DR=4.5*;MPTP cs DR=20*
O=C(Nc1nnc(CC2=CCCCC2)s1)c1cccs1	3	-5	-2	-1	9	-22	x
CC(=O)N1CCN(CC(=O)Nc2ccccc2Sc2ccc(Cl)cc2)CC1	6	-5	2	-11	8	-5	x
COc1ccc(-c2nc3ccc([N+](=O)[O-])cc3[nH]2)cc1	-5	-23	58*	-4	-5	x	53*
Cc1ccc(SCc2cc(=O)[nH]c(Nc3nc(C)c4ccc(C)cc4n3)n2)cc1	x	2	2	x	35	31	x
CC(C)C[C@H](NC(=O)c1nc[nH]c1C(=O)NCC(=O)OC(C)(C)C)C(=O)OCc1ccccc1	-2	-10	1	1	11	9	x
Cc1ccc(F)cc1CNC(=O)c1cc(COc2ccc3ncccc3c2)on1	32	-8	95*	-15	5	30	105*
CCCOC(=O)c1c(NC(=O)CSc2nc(-c3ccco3)cc(C(F)(F)F)n2)sc(C(=O)OC)c1C	6	-1	7	16	14	21	x
O=C(Nc1ccccc1)Nc1cc([N+](=O)[O-])ccc1F	-2	8	63*	-5	-1	2	91*
O=C(Nc1ccc(F)c(F)c1)c1cnc(-c2ccccc2)nc1-c1ccccc1	36	7	72*	1	11	19	-1	MPTP swell DR=>100;MPTP cs DR=7*
NC(=O)c1nnn(Cc2cc(Cl)c(C(=O)c3ccc(Cl)cc3)c(Cl)c2)c1N	x	x	73*	x	x	x	91*
Cc1cc(Oc2ccccc2)nc(NCc2ccccc2)n1	-10	-2	3	27	21	45	x
CCOC(=O)c1ccc(NC(=O)Cc2coc3cc4c(cc23)CCC4)cc1	-2	3	87*	20	7	11	92*
CC(=O)N(C)c1ccc(NC(=O)Nc2ccc(Cl)cc2)cc1	4	35	56*	0	-7	10	78*
